# Results from the supplement of paper PMC7858590.
# System: human monocyte-derived macrophages (polarized)
# Test: cell shape (eccentricity) Z-score vs DMSO control; higher = more elongated, M2-like morphology
# Conditions: 5 µM; 24 h; macrophage state: M1-polarized (IFNg + TNFa), cytokines present during treatment
# Description: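 Primary-screen hits were rescreened on polarized hMDMs with the differentiating cytokines (IL-4 + IL-13 or IFNg + TNFa) kept in the medium during treatment with compound at 5 uM for 24 h. The eccentricity Z-score vs DMSO wells is averaged over experiments.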
row,Compound,cell shape (Z-score)
1,Cc1cc(N2CCOCC2)cc2[nH]c(-c3c(NC[C@@H](O)c4cccc(Cl)c4)cc[nH]c3=O)nc12,2.38
2,Clc1ccc(C2(c3ccc(-c4cn[nH]c4)cc3)CCNCC2)cc1,24.9
3,CC1(CCOC2OC(CO)C(O)C(O)C2O)CCC2C(=CCC3C(C)(C(=O)O)CCCC23C)C1 (stereo unspecified),-2.26
4,CCC1(C)CC(=O)NC1=O (stereo unspecified),-7.19
5,CC(C)(C)c1nc(-c2cccc(NS(=O)(=O)c3c(F)cccc3F)c2F)c(-c2ccnc(N)n2)s1,-2.77
6,O=S(=O)(c1cccc2cnccc12)N1CCNCC1,3.08
7,CC(C)C[C@H](NC(=O)CNC(=O)c1cc(Cl)ccc1Cl)B(O)O,0.365
8,CC1=C(/C=C/C(C)=C/C=C/C(C)=C/CO)C(C)(C)CCC1,7.5
9,Cc1c(C(=O)Nc2ccc(N3C[C@@H](C)O[C@@H](C)C3)nc2)cccc1-c1ccc(OC(F)(F)F)cc1,8.76
10,Cc1[nH]c2ccccc2c1CCNCc1ccc(/C=C/C(=O)NO)cc1,6.17
11,Cc1nn(C)c2nc(NNC(=O)Nc3cc(Cl)nc(Cl)c3)cc(C(C)C)c12,7.42
12,COc1cc2nccc(Oc3ccc(NC(=O)Nc4cc(C)on4)c(Cl)c3)c2cc1OC,7.92
13,N#Cc1ccc(COC[C@H]2O[C@@H](n3c(NCc4ccc(Cl)c(Cl)c4)nc4c(N)ncnc43)[C@H](O)[C@@H]2O)cc1,-3.47
14,O=c1cc(-c2ccc(O)cc2)oc2cc(O)ccc12,2.2
15,C[C@@]1(C(=O)Nc2ccc(F)nc2)CCCN1c1nc(Nc2cc(C3CC3)n[nH]2)c2cccn2n1,5.79
16,C=CC(=O)N1CCC[C@@H](n2nc(-c3ccc(Oc4ccccc4)cc3)c3c(N)ncnc32)C1,6.69
